The subject of assay [1] is XIP peptide (Xip251-270) binding. The assay is described as follows: XIP fragment 251-270 binding compounds – biochemical, small-molecule microarray, fluorescence 635/667 nm, 0.1 µg/mL protein, primary screen (AID 1182). Conditions: fluorescent protein binding, 635 nm, higher = more signal, called active from +8 up or from −8 down.
Assay [2] has as its system XIP peptide (Xip251-270). The assay is described as follows: compounds binding XIP fragment 251-270 – biochemical, small-molecule microarray, fluorescence 635/667 nm, 0.5 µg/mL protein, primary screen (AID 1183). Conditions: fluorescence 635 nm, higher = more signal.
Assay [3] in a line: blood-stage malaria parasite viability loss – strain 3D7, DAPI fluorescence, 100 nL, primary screen (AID 1184).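 Further: parasites grown inside human red blood cells in medium with human serum.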 Conditions: P. falciparum 3D7 growth, 3 d, higher = more signal.
Assay [4] concerns the target Homeobox protein Hox-A13 (Mus musculus) (UniProt Q62424). In words: disruptors of Hoxa13 oligonucleotide interaction – biochemical, fluorescence polarization, labeled oligonucleotide, primary screen (AID 1185). Conditions: Hoxa13:DNA binding, 15 min, higher = more signal, called active from +8 up or from −8 down. (Polarisation of emitted light reports the rotation of a fluorescent probe.)

The nature of assay [5]: blockers of DNA damage checkpoint Chk1 activation – imaging, HeLa, hydroxyurea, phospho-Chk1 antibody, percent positive cells, primary screen (AID 1186). The note with it: hydroxyurea-induced phospho-Chk1 immunofluorescence imaging, higher = more signal.
Assay [6] in a line: blockers of DNA damage checkpoint Chk1 activation – imaging, HeLa, hydroxyurea, phospho-Chk1 nuclear intensity, primary screen (AID 1187). Conditions: hydroxyurea-induced phospho-Chk1 immunofluorescence imaging, higher = more signal.

Active and inactive are the calls of the source. Unless noted, how the calls were made is not given here.

Homeobox protein Hox-A13 (Mus musculus), sequence (Q62424 whole entry, looked up): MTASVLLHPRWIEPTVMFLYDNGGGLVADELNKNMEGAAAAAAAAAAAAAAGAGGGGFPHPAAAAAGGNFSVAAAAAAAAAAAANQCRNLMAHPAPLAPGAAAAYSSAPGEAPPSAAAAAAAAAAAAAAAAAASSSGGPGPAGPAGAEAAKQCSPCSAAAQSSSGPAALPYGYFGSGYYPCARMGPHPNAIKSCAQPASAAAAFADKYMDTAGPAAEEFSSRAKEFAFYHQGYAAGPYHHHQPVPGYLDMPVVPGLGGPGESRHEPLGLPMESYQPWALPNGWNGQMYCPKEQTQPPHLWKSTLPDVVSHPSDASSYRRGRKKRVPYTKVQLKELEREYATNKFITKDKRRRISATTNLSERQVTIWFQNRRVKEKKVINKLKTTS

On to `CCOc1cc(C(O)C2C=CC3C(=O)N(c4ccccc4)C(=O)C3N2Nc2ccc(C#N)cc2)ccc1O` (configuration not stated), for which the figures for the composite z-score in assay [1] and in assay [2] were 0.186 (inactive) and 0.535, respectively. Further, the z-score is -0.435 in assay [3], -4.2 (inactive) in assay [4], -0.22 (inactive) in assay [5] and -0.0602 (inactive) in assay [6].

In the case of `Cc1ccc(S[C@]2(C(=O)NCC(F)(F)F)CC(=O)N(C3CCCCC3)[C@@H]2c2ccc(CO)cc2I)cc1`, the composite z-score in assay [1] is -0.0988 (inactive); in assay [2], 0.735. Further, the z-score in assay [3] is -0.142; in assay [4], -3.45 (inactive); in assay [5], 0.148 (inactive); in assay [6] it was 0.594 (inactive).

Consider `CC1CC/C=C\[C@H]2OC34C=CCN(C(C)C)C(=O)[C@H]3N(CCCCCCO)C(=O)[C@@H]4C2C(=O)O1` (some centres not stated), for which the values for the composite z-score in assay [1] and in assay [2] were 0.565 (inactive) and 0.27, respectively. Besides, the z-score is -0.565 in assay [3], -3.74 (inactive) in assay [4], -0.108 (inactive) in assay [5] and 0.631 (inactive) in assay [6].

With `[N-]=[N+]=NCc1ccccc1[C@H]1OC(c2ccc(OCCCO)cc2)=N[C@@]1(CCS(=O)(=O)c1ccccc1)C(=O)N1CCCCC1`, the composite z-score in assay [1] was 0.447 (inactive); in assay [2], 0.757. Further, the z-score is -2.46 in assay [3], -3.76 (inactive) in assay [4], -0.0013 (inactive) in assay [5] and -0.0087 (inactive) in assay [6].

`CCCCC(=C=CC[C@@H](O)c1ccccc1OCCO)C[C@@H](O)COCc1ccccc1`: the composite z-score in assay [1] was -0.175 (inactive); in assay [2] it was 0.868. Further, the z-score was -1.67 in assay [3], -4.72 (inactive) in assay [4], 0.193 (inactive) in assay [5] and 1.06 (inactive) in assay [6].

`NC(=O)NCC#Cc1ccc2c(c1)[C@]1(C(=O)N2)[C@H](C(=O)NC[C@H](O)c2ccccc2)[C@H]2C(=O)O[C@H](c3ccccc3)[C@H](c3ccccc3)N2[C@@H]1c1ccc(OCCO)cc1`: the composite z-score is 0.869 (inactive) in assay [1] and 0.528 in assay [2]. Further, the z-score in assay [3] is -0.0803; in assay [4], -2.75 (inactive); in assay [5], 0.179 (inactive); in assay [6] it was 0.446 (inactive).

Consider `[N-]=[N+]=NCc1ccccc1C[C@@]1(C(=O)N2CCOCC2)N=C(c2ccc(OCCCO)cc2)O[C@@H]1c1ccccc1`, for which the figures for the composite z-score in assay [1] and in assay [2] were 0.761 (inactive) and 0.74, respectively. Moreover, the z-score in assay [3] was -2.73; in assay [4] it was -4.1 (inactive); in assay [5], 0.123 (inactive); in assay [6], 0.608 (inactive).

In the case of `COCCOC(=O)N1C(=O)[C@@]2(c3cc(C#CCCO)ccc31)[C@H](C(=O)Nc1nc3ccccc3s1)[C@H]1C(=O)O[C@H](c3ccccc3)[C@H](c3ccccc3)N1[C@@H]2c1ccccc1OCCO`, the figures for the composite z-score in assay [1] and in assay [2] were 0.0261 (inactive) and 0.73, respectively. The z-score was -1.68 in assay [3], 2.62 (inactive) in assay [4], 0.225 (inactive) in assay [5] and 0.416 (inactive) in assay [6].

For `CN(C)C(=O)C1N=C(c2ccc(OCCCO)cc2)N(c2ccccc2)O1` (configuration not stated), the composite z-score is 0.94 (inactive) in assay [1] and 0.62 in assay [2]. The z-score was 0.639 in assay [3], -1.46 (inactive) in assay [4], -0.823 (inactive) in assay [5] and -0.846 (inactive) in assay [6].

For the molecule `O=C1NC(=O)C2C1C=CC(C(O)c1ccco1)N2Nc1ccccn1` (configuration not stated), the composite z-score in assay [1] is -0.409 (inactive); in assay [2], -0.195. Also, the z-score is 1.36 in assay [3], -3.55 (inactive) in assay [4], 0.0556 (inactive) in assay [5] and -0.0488 (inactive) in assay [6].

On to `C=C(COC)C(=O)CC[C@@H](OC(=O)c1cccnc1)c1ccc(OCCO)cc1`, for which the composite z-score in assay [1] is -0.344 (inactive); in assay [2], 0.481. Moreover, the z-score in assay [3] is 0.415; in assay [4] it was -4.4 (inactive); in assay [5], -0.0647 (inactive); in assay [6], -0.573 (inactive).

As to `CN(C)CCCNC(=O)[C@@]1(c2ccc([N+](=O)[O-])cc2)CC(=O)N(CC23CC4CC(CC(C4)C2)C3)[C@@H]1c1ccc(CO)cc1I`, the composite z-score in assay [1] is 0.166 (inactive); in assay [2] it was 0.86. In addition, the z-score in assay [3] is -2.16; in assay [4], 8.34 (active); in assay [5], -0.449 (inactive); in assay [6] it was -0.766 (inactive).

Regarding `CN(C)CCCNC(=O)[C@@H]1c2ccccc2C(=O)N(Cc2ccccc2Cl)[C@H]1c1ccc(CO)cc1`, the results for the composite z-score in assay [1] and in assay [2] were 0.596 (inactive) and 0.285, respectively. In addition, the z-score in assay [3] is -0.424; in assay [4], -2.58 (inactive); in assay [5], 0.0357 (inactive); in assay [6] it was 0.0322 (inactive).

Turning to `COc1ccc(-c2cc3c(c(CCc4ccccc4)n2)[Si](C(C)C)(C(C)C)OC3)cn1`, the composite z-score in assay [1] is -0.406 (inactive); in assay [2], -0.251. In addition, the z-score was -0.118 in assay [3], -2.5 (inactive) in assay [4], -0.0328 (inactive) in assay [5] and 0.236 (inactive) in assay [6].

For `C#CCN([C@@H](Cc1ccc(O)cc1)C(=O)OC)[C@@H](/C=C/C1CC1)[C@H](O)Cc1ccccc1`, the values for the composite z-score in assay [1] and in assay [2] were -0.297 (inactive) and -0.331, respectively. Besides, the z-score in assay [3] was 0.501; in assay [4] it was -7.49 (inactive); in assay [5] it was -0.453 (inactive); in assay [6] it was -0.368 (inactive).

For the molecule `Cc1cc(C)cc(N2C(=O)CSC2c2cccc([N+](=O)[O-])c2)c1` (configuration not stated), the composite z-score in assay [1] is 0.397 (inactive); in assay [2] it was 0.521. In addition, the z-score in assay [3] is -0.0855; in assay [4], 0.0457 (inactive); in assay [5] it was -0.251 (inactive); in assay [6], -0.335 (inactive).

Regarding `CN(C)c1ccc(C(O)C2C=CC3C(=O)N(c4ccccc4)C(=O)C3N2Nc2ccc([N+](=O)[O-])cc2)cc1` (configuration not stated), the composite z-score in assay [1] was -0.0383 (inactive); in assay [2] it was 0.648. The z-score in assay [3] is -0.704; in assay [4], -5.57 (inactive); in assay [5], 0.55 (inactive); in assay [6] it was -0.576 (inactive).

Source of the values: PubChem BioAssay.
